Results published in PubChem BioAssay (NCI).
Where “and” joins values, the source holds several entries; their conditions need not be identical. Identical values can stand only once. About 83,000 compounds went through this panel and 20% of them were active in at least one assay; those are over-represented in the sample as a whole.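 Percent growth is the endpoint: 0 to 100 indicates growth inhibition (40 means 60% inhibition), 0 means no net growth, and negative values indicate cell death.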 Calls of active or inactive are those of the source. The calls were made as follows: active = growth percent below 10; inactive = the rest.

Tested on: MDA-MB-468 breast
Experiment: NCI-60 one-dose screen, 48 h (100 = growth as untreated, 0 = no growth, -100 = all killed)
Conditions: 10 µM unless noted

`CCCCCCCCCCCC(=O)OC(C)C(=O)NCCCC` (stereo unspecified) was tested. Which growth did it give?
Its growth is 105% (inactive).

`COc1cc2c(=O)n(CCN(C)C)c3c4cc5c(cc4ccc3c2cc1OC)OCO5` was tested. Which growth did it give?
The growth was -66.8% (active).

Which growth does the source give for `N#CCCN(CCCN1CCOCC1)CN1C(=O)c2ccccc2C1=O` here?
The growth was 92.2% (inactive).

Which growth does the source give for `Clc1ccc2c(NCCCN3CCOCC3)c3oc4ccccc4c3nc2c1` here?
Its growth is 35.7% (inactive).

With `CCOC(=O)Cc1cc(Br)c(OCc2ccccc2)c(Br)c1` as the compound, how does the growth read?
Its growth is 110% (inactive).

With `CNCCCNc1nc2ccccc2c2c(=O)c3cc(Cl)ccc3sc12` as the compound, how does the growth read?
The growth was 18.4% (inactive).

With `CN1CCN(Cc2ccc(NC(=O)c3cncc(C#Cc4cncc5nccnc45)c3)cc2C(F)(F)F)CC1` as the compound, how does the growth read?
Its growth is 87% (inactive).

With `COCCOC(=O)NC(=O)Nc1ccc(C(=O)c2ccc(Cl)cc2)cc1` as the compound, how does the growth read?
Its growth is -8.24% (active).

For `CCOC(=O)N[C@H]1CCc2cc(OC)c(OC)c(OC)c2-c2ccc(SC)c(=O)cc21`, which growth is on record?
Its growth is -36.8% (active).

Which growth does the source give for `CC1(O)CC(c2nc(-c3ccc4ccc(-c5ccccc5)nc4c3)c3c(N)nccn23)C1` (stereo unspecified) here?
The growth was 25% (inactive).

Which growth does the source give for `O=[N+]([O-])c1ccc(/C=C/C2(CCl)OCCO2)cc1` here?
The growth was 108% (inactive).

Which growth does the source give for `O=C(/C=C/c1ccccc1)c1ccc(Nc2nc(NCCO)nc(Nc3ccc(Cl)cc3)n2)cc1` here?
Its growth is 64.5% (inactive).

Which growth does the source give for `O=[N+]([O-])c1cccc2ccc(N/N=C/c3ccccc3O)nc12` here?
Its growth is 4.06% (active) and 89.3% (inactive).

With `O=C(Nc1ccc(N2CCNCC2)cn1)c1[nH]ncc1Nc1ncnc2sc3c(c12)CCC3` as the compound, how does the growth read?
The growth was -37.9% (active).

With `COc1ccc([C@H]2[C@H](O)C(=O)N2c2cc(OC)c(OC)c(OC)c2)cc1Cl` as the compound, how does the growth read?
Its growth is 10.9% (inactive).

For `COc1ccc(-c2nc3sc(-c4ccc(OC)cc4)c(-c4ccc(OC)cc4)n3c2/C=C/c2ccc(C(C)C)cc2)cc1`, which growth is on record?
The growth was 98.9% (inactive).

How did the growth turn out when `Oc1c(Br)cc(Br)c2ccc(Cn3cc(-c4ccccc4C(F)(F)F)nn3)nc12` was run?
The growth was 72.4% (inactive).

With `COc1nc(Nc2cccc(C(F)(F)F)c2)nc(OC)n1` as the compound, how does the growth read?
Its growth is 112% (inactive).

For `CCCCCCCC/C=C\CCCCCCCCOc1ccccc1CC(=O)NCC[N+]1(C)CCCC1`, which growth is on record?
Its growth is 40.3% (inactive).

For `CCOC(=O)Nc1ccc2c(c1)C(=O)N(CCOC)c1ccccc1O2`, which growth is on record?
The growth was 20.2% (inactive).

`COc1ccc(C(=O)c2nc3ccccc3n2CC(=O)c2ccc(Cl)cc2)cc1` was tested. Which growth did it give?
The growth was 33.8% (inactive).

With `CCCCCCCCOC(=O)c1ccccn1` as the compound, how does the growth read?
The growth was 107% (inactive).

How did the growth turn out when `O=C1CC(N2C(=O)/C(=C/C(Cl)=C\c3ccc([N+](=O)[O-])cc3)SC2=S)C(=O)N1c1ccc(Cl)cc1` (stereo unspecified) was run?
Its growth is -6.24% (active).

For `CN1CCN(Cc2ccc(NC(=O)c3cncc(C#Cc4cnc(N)c5ccncc45)c3)cc2C(F)(F)F)CC1`, which growth is on record?
The growth was 35.5% (inactive).

`CC(=O)Nc1ccc2c(c1)Cc1cc(F)ccc1-2` was tested. Which growth did it give?
Its growth is 101% (inactive).

For `C=C(c1ccc(C(=O)O)cc1)c1cc2c(cc1C)C(C)(C)CCC2(C)C`, which growth is on record?
Its growth is 109% (inactive) and 103% (inactive).
